Assay outcomes from PubChem.
Pf apPOL inh: Pf-apPOL DNA polymerase inhibition; Recombinant Pf-apPOL, molecular beacon fluorescence, 1.5 h; inhibition, % at 10 µM; actives 0.25% (n = 210,000)
mHTT CaM bind: mHTT-calmodulin interaction abrogation; actives 3.6% (n = 190,000); inhibition, % at 15 µM; AlphaScreen His-mHTT/GST-CaM binding, luminescence; P42858
Of the large screens only hits and unclear results are named; the others gave an inactive call; ! = not confirmed by another sample. In the library only some 3.6% were active in any assay of this set; here they are far more common. Rule as the data show it: active = inhibition above about 50%; inactive = the rest.

Cc1nc2c(SCC(=O)NCc3ccco3)nnc(-c3ccccc3)c2s1	mHTT CaM bind 52.9
Cc1ccc(NC(=O)C(C(C)C)N2C(=O)c3ccccc3C2=O)cc1 (centres undefined)	none
CN(C)c1ccc(N2C=C(C#N)S(=O)(=O)c3ccc(F)cc32)cc1	none
Cc1ccccc1C(=O)N1CCN(c2cccc(F)c2)C(=O)C1C (centres undefined)	none
Fc1ccc(C2=CSC(N=Cc3ccco3)=NN2)cc1	mHTT CaM bind 68
CCN1CCN(c2nc(Cc3ccccc3)nc3sc4c(c23)CCCC4)CC1	mHTT CaM bind 66
COc1ccc(OC)c(-c2c(C)c3cc(O)ccc3oc2=O)c1	none
COc1ccc(C(O)(C#Cc2ccccc2)c2ccccc2)cc1 (centres undefined)	mHTT CaM bind 59.9
O=C(c1ccccc1)N1CCCC(c2ccnc(-c3ccc(F)cc3)n2)C1 (centres undefined)	none
O=C(NCc1csc(-c2cccs2)n1)C1CCN(C(=O)c2cccc(F)c2)CC1	none
C=Cc1ccc(CSc2nc3c(c(=O)[nH]2)CN(CCC)CC3)cc1	none
O=C1OCCN1C(=O)[C@H]1[C@H](c2ccccc2)C(c2ccccc2)=NN1c1ccccc1	none
O=C1NC(=O)/C(=C/c2ccc(Cl)cc2Cl)S1	none
CC(C)NC(=O)C(=O)Nc1cccc(Cl)c1	none
O=C(CCSc1ccccc1)N1CCN(c2ccc(-c3ccccn3)nn2)CC1	mHTT CaM bind 100
CCCNC(=O)c1ccc(-c2cccc(F)c2)nc1	none
CC1CCN(C(=O)CN(Cc2ccccc2)S(=O)(=O)c2cc(Cl)ccc2Cl)CC1	none
CN(C)c1ccc(C(CNC(=O)c2cccc([N+](=O)[O-])c2)N2CCOCC2)cc1 (centres undefined)	none
Cc1cccc(-c2nc(C3CCN(C(=O)c4ccc(Br)cc4)CC3)no2)c1	none
Cc1ccc2[nH]cc(CCNC(=O)C3CCN(c4ccc(N5CCCCC5)nn4)CC3)c2c1	mHTT CaM bind 78
O=C(c1ccccc1Br)N1CCCCC1	none
Cc1cc([N+](=O)[O-])ccc1-c1ccc(C(=O)Nc2ccc(Cl)cn2)o1	none
CCC(=O)NCCc1csc(C2CCN(C(=O)Nc3ccccc3C)CC2)n1	none
CCCNC(=O)COc1ccc(Br)cc1C	none
O=C(c1ccc(N2CCC3(CC2)OCCO3)c([N+](=O)[O-])c1)N1CCOCC1	none
O=[N+]([O-])c1cc(Br)c2nsnc2c1N1CCOCC1	mHTT CaM bind 67!
O=C(O)c1ccccc1Nc1cc(N2CCOCC2)c2noc3c2c1C(=O)c1ccccc1-3	none
COc1ccc(C(CC(=O)N2CCCC2)c2c(OC)cc(OC)c3c(-c4ccccc4)cc(=O)oc23)cc1 (centres undefined)	mHTT CaM bind 80.7
Cc1cccc(C2CC(c3ccc(F)cc3)Nc3nc(N)nn32)c1 (centres undefined)	none
CCN(Cc1ccccc1)C(=O)CN(C)S(=O)(=O)c1ccc2[nH]c3c(c2c1)CCCC3	mHTT CaM bind 64.7
O=C(Nc1ccc2nncn2c1)c1cccc(Cl)c1	none
O=C1CN(C(=O)CCC2CCCC2)C(c2ccc(F)cc2)c2cc(Br)ccc2N1 (centres undefined)	mHTT CaM bind 77
Cc1c(CN2CCCC(OCc3nc(C4CC4)no3)C2)cnn1C (centres undefined)	none
c1csc(C2Nc3ccccc3-c3nc4ccccc4n32)c1 (centres undefined)	none
O=C1N=C(N2CCCCC2)S/C1=C\c1cccs1	none
Cc1ccnc(N2CCC(C(=O)N3CCC4(CC3)OCCO4)CC2)n1	none
CC(C)CC(=O)N1CCN(CC2CC=CCC2)CC1 (centres undefined)	Pf apPOL inh 91
O=C(Nc1nnc(C2CC(=O)N(c3ccccc3)C2)o1)c1ccccc1F (centres undefined)	none
N#Cc1c(N=Cc2cccnc2)sc2c1CCCC2	mHTT CaM bind 55
O=c1[nH]c(-c2ccc(Br)cc2)cn1-c1ccc(Cl)cc1	mHTT CaM bind 63.0
COc1ccc(-c2cn3c(n2)c(=C2CCCN2)c(=O)n3-c2ccccc2)cc1	mHTT CaM bind 63
Cn1c(=O)c2ccnn2c2ccc(C(=O)NCc3ccccc3)cc21	none
COc1ccccc1[C@@H]1C(c2cccc(Cl)c2)=NN(c2ccccc2)[C@H]1C(=O)N1CCOC1=O	none
CCC1=NN(C(=O)COc2ccc(Cl)c(C)c2)C(O)(C(F)(F)F)C1 (centres undefined)	mHTT CaM bind 94
COc1cc([N+](=O)[O-])cc2c1NC(c1ccccc1)C1CC=CC21 (centres undefined)	none
CC(=O)c1ccc(NC(=O)Cn2nc(C(F)(F)F)c(Cl)c2C)cc1	none
COc1ccc(NC(=O)NC(c2ccccc2)c2ccccc2)cc1N1CCCC1=O	mHTT CaM bind 55.3
CN(C)C=CC(=O)c1cc(-c2cccc(C(F)(F)F)c2)no1	none (no result: mHTT CaM bind)
Cc1ccc(S(=O)(=O)Nc2cccc(C(=O)Nc3nnc(-c4cccs4)o3)c2)cc1	mHTT CaM bind 82
Clc1ccc(OCc2nc(-c3cccc(-c4ccn[nH]4)c3)no2)cc1	none
S=c1[nH]nc(C2CCCCC2)n1/N=C\C=C\c1ccco1	none (no result: Pf apPOL inh)
CCc1nnc(-c2ccc(NC(=O)COc3ccccc3F)cc2)o1	none
COc1nn(C)cc1C(=O)Nc1nnc(C2CC(=O)N(c3ccccc3)C2)o1 (centres undefined)	mHTT CaM bind 53.6
CSc1c(C(=O)NCc2ccccc2)ccc2c1C(=O)c1ccccc1C2=O	none
O=C(c1ccoc1)N1CCc2[nH]nc(-c3ccccc3)c2C1	none
O=C(c1cnn(-c2ccccc2)n1)N1CCC(Cn2cccn2)CC1	none
COC(=O)C(C)Oc1ccc2c(c1)OC(=Cc1ccc(Br)cc1)C2=O (centres undefined)	none
O=C(Oc1ccc2c(c1)OC(=Cc1cccs1)C2=O)c1ccc([N+](=O)[O-])cc1	none
CCN1C(=O)/C(=C\c2nc3ccccc3c(=O)n2CC)c2ccccc21	mHTT CaM bind 100.0
CS(=O)(=O)NC1CC2CC1N(C(=O)c1ccc(C(F)(F)F)s1)C2 (centres undefined)	none
Cc1ccc2n1CCN(C(=O)Nc1ccccc1C(F)(F)F)C2C(C)C (centres undefined)	none
CC(=O)c1c(-c2ccccc2)c2cc(Cl)ccc2[nH]c1=O	none
Nc1ccc2nc(-c3ccccc3-c3nc4ccc(N)cc4[nH]3)[nH]c2c1	none
CC1=NN(C(=O)c2ccc(Cl)cc2)C(O)(c2ccc(Cl)cc2)C1 (centres undefined)	mHTT CaM bind 67.0
NS(=O)(=O)c1cccc(NC(=O)c2sccc2Cl)c1	none (no result: mHTT CaM bind)
COc1ccc(OC)c(C=C2Oc3c(ccc4c3CN(Cc3ccccn3)CO4)C2=O)c1	mHTT CaM bind 100.1
O=C1CC(NCc2ccccn2)C(=O)N1c1ccc(F)cc1 (centres undefined)	mHTT CaM bind 100
CCCNC(=O)N1CCC2(CC1)c1cccn1-c1ccc(C)cc1N2CC	mHTT CaM bind 100
